Measurements as given in PubChem BioAssay.
The source made the active and inactive calls.

Legend:
[1] = small molecules captured by biotinylated probe aFSTL3 – biochemical, small-molecule microarray, fluorescence 635/667, stem cell growth factor project, primary screen (AID 1064); details: higher = more signal;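 also: measures binding of the biotinylated anti-FSTL3 antibody to printed compounds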
[2] = binders from COS7 lysate, DM2A8 probe, primary screen, torsin A project, cell lysate, small-molecule microarray, fluorescence 635/667 (AID 1065); details: higher = more signal, COS7 lysate expressing mutant human TOR1A
[3] = small molecules captured by biotinylated probe aFGF2 – biochemical, small-molecule microarray, fluorescence 635/667, stem cell growth factor project, primary screen (AID 1067); details: higher = more signal;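 also: measures binding of biotinylated aFGF2 protein to printed compounds on slides; z-score merges feature fluorescence and signal-to-noise across triplicate slides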
[4] = small molecules captured by biotinylated probe aFGF10 – biochemical, small-molecule microarray, fluorescence 635/667, stem cell growth factor project, primary screen (AID 1071); details: higher = more signal;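 also: score merges 667 nm spot intensity and signal to noise from triplicate slides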
[5] = molecular target: Neurogenic locus notch homolog protein 2 (Homo sapiens) (UniProt Q04721); experiment: small molecules binding Notch2 protein – biochemical, small-molecule microarray, 635 nm fluorescence, stem cell growth factors, primary screen (AID 1073); details: higher = more signal
[6] = molecular target: Pro-neuregulin-1, membrane-bound isoform (Homo sapiens) (UniProt Q02297); experiment: small molecules binding neuregulin-1 protein – biochemical, small-molecule microarray, fluorescence 635/667, psychiatric disease protein project, primary screen (AID 1075); details: NRG1 binding, 635 nm fluorescence, higher = more signal;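 also: score combines 667 nm spot fluorescence with signal to noise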
[7] = system: Neuregulin-1 EGF-like domain; experiment: small molecules binding NRG1 EGF domain – biochemical, small-molecule microarray, 635 nm fluorescence, primary screen (AID 1081); details: higher = more signal;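 also: binding of the protein to compounds printed on small-molecule microarray slides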
[8] = FRG1 expression reporter modulators in myotubes – cell-based, C2C12 myotubes, firefly/Renilla luciferase, luminescence, FRG1 inhibition for FSHD, primary screen (AID 1084); details: FRG1 promoter luciferase, higher = more signal, called active from +8 up or from −8 down
[9] = small molecules captured by biotinylated probe aFST – biochemical, small-molecule microarray, fluorescence 635/667, stem cell growth factor project, primary screen (AID 1086); details: higher = more signal;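 also: score merges 667 nm fluorescence with signal-to-noise of each printed compound spot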
[10] = binders of probe aHhip on microarray, primary screen, stem cell growth factor project, biochemical, small-molecule microarray, fluorescence 635/667 (AID 1087); details: higher = more signal;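 also: score merges spot fluorescence at 667nm with spot signal to noise ratio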

Neurogenic locus notch homolog protein 2 (Homo sapiens), sequence (Q04721 whole entry, looked up, canonical isoform): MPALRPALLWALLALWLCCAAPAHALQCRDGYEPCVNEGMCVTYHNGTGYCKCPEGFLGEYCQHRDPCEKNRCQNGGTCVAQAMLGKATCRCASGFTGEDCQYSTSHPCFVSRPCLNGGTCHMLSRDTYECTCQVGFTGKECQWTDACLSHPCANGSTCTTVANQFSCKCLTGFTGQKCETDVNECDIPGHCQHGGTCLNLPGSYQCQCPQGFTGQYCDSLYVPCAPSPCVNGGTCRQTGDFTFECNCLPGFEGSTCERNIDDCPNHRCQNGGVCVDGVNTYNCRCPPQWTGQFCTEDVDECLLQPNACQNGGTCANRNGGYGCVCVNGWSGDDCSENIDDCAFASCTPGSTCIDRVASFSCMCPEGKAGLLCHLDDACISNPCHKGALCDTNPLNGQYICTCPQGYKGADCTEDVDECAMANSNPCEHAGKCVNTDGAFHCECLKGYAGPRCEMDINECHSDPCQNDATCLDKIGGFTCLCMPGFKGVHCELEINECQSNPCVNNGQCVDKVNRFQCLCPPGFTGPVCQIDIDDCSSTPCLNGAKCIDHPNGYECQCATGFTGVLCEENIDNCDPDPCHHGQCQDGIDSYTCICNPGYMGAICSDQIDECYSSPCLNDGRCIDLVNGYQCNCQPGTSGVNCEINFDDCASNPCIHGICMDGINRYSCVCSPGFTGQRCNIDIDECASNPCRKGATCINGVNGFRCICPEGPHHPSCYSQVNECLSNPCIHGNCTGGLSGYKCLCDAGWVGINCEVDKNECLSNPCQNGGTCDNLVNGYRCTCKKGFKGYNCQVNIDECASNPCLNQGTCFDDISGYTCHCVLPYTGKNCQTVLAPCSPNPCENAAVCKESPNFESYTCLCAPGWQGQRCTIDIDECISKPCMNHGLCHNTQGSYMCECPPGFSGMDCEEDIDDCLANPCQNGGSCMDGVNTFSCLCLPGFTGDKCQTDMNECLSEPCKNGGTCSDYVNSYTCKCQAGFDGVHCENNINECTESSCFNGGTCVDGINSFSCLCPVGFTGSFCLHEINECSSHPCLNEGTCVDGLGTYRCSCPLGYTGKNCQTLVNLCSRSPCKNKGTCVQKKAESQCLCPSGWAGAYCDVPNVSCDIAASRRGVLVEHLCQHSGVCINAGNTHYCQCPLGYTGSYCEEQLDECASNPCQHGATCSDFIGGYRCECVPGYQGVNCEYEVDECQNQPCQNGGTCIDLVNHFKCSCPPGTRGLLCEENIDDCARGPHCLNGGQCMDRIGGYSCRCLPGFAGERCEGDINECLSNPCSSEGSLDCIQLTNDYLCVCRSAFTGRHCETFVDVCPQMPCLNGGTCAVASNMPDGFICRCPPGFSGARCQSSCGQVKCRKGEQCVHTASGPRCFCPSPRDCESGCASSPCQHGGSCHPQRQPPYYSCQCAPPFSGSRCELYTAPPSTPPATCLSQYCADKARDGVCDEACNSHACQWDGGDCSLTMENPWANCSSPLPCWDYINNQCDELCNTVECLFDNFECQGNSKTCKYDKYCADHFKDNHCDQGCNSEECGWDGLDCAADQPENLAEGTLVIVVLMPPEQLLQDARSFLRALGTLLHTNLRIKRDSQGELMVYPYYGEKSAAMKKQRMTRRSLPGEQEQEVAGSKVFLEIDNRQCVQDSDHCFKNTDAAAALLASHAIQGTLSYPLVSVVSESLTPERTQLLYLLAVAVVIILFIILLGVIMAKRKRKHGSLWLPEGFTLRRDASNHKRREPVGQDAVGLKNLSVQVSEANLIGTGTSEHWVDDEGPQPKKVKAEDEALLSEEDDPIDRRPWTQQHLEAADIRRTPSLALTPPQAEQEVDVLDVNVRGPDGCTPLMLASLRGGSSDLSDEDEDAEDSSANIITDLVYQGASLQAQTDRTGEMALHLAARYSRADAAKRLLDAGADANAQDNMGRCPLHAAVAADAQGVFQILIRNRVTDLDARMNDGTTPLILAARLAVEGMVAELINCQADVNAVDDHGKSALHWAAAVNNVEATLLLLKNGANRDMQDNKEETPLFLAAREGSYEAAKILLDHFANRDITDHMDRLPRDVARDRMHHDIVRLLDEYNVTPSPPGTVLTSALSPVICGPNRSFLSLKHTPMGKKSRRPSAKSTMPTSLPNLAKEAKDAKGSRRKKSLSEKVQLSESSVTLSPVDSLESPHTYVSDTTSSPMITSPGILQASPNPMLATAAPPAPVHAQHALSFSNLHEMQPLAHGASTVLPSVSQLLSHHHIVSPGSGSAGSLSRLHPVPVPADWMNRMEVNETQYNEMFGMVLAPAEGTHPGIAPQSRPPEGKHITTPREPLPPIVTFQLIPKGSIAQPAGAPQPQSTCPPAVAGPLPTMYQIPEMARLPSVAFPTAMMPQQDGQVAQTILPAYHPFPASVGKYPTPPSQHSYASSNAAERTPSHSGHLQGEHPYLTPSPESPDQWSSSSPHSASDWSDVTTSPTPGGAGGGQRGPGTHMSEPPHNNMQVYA
Pro-neuregulin-1, membrane-bound isoform (Homo sapiens), sequence (Q02297 whole entry, looked up, the tested form may be a part, canonical isoform): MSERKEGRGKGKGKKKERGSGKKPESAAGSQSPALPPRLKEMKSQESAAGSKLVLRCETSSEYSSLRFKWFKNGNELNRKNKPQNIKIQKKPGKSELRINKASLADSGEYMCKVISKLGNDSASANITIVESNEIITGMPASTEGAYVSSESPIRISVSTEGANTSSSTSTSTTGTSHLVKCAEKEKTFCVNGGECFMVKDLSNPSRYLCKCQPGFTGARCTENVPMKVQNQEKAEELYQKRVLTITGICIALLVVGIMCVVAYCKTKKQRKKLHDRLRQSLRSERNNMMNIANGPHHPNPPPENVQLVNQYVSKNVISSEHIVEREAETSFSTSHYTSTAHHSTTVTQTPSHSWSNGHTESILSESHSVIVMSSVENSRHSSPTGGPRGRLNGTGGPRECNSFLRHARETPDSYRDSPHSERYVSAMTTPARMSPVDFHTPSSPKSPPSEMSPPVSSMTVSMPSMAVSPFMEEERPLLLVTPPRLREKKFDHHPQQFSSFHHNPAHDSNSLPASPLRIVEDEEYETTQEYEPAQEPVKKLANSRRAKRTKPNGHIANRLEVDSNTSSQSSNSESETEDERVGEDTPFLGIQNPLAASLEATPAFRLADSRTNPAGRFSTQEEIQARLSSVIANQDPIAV

| SMILES | composite z-score [1] | composite z-score [2] | composite z-score [3] | composite z-score [4] | composite z-score [5] | composite z-score [6] | composite z-score [7] | z-score [8] | composite z-score [9] | composite z-score [10] |
| --- | --- | --- | --- | --- | --- | --- | --- | --- | --- | --- |
| COC(=O)[C@@]1(Cc2ccc(F)cc2)[C@H]2c3cc(C(=O)N(C)C)n(Cc4ccsc4Br)c3C[C@H]2CN1C(=O)c1ccccc1 | 2.25 | -0.3 | 0.915 | 1.01 | 1.83 | 1.88 | 0.529 | 1.94 (inactive) | 2.68 | 3.87 |
| CN1C2C=C(c3ccc(CO)cc3)C(C3C(=O)N(C(N)=O)C(=O)C32)C1C1CC1 (stereo not given) | -0.153 | 0.103 | -0.146 | -0.0401 | -0.161 | 0.0413 | 0.663 | 0.567 (inactive) | -0.0595 | -0.201 |
| CC(C)Cc1ccc(CN2CC[C@@H](NC(=O)c3ccccc3)C2)cc1 | 0.0315 | 0.481 | -0.176 | -0.102 | -0.859 | 0.638 | -0.368 | -0.623 (inactive) | -0.174 | -0.13 |
| COc1ccc([Si](C)(C)[C@H]2[C@H](CC(=O)N(CCO)Cc3ccccc3)O[C@@]3(C(=O)N(c4ccccc4)c4ccccc43)[C@@H]2C)cc1 | -0.249 | -0.182 | -0.0261 | 0.638 | 0.199 | 0.951 | 0.46 | -1.91 (inactive) | 0.294 | -0.0581 |
| C=C(C(=O)CC[C@H](OC(=O)c1ccccc1-c1ccccc1C(=O)O)c1ccc(OCCO)cc1)C(C)C | -0.525 | 0.166 | 0.0033 | 0.13 | 0.214 | 1.76 | 1.26 | 1.72 (inactive) | 0.239 | -0.0994 |
| CS(=O)(=O)CCOC(=O)C1=CC(CCCO)=CC(C2CC2)N(Cc2sc3ccccc3c2Cl)C=C1C(=O)OCCS(C)(=O)=O (stereo not given) | -0.143 | 0.0105 | 0.0498 | 0.4 | 1.36 | 1.92 | 1.18 | -0.133 (inactive) | 0.903 | -0.134 |
| CC(C)[Si](C#Cc1ccccc1)(O[C@H](c1ccccc1)c1cn(Cc2ccccc2)nn1)C(C)C | -0.527 | 0.884 | -0.123 | 0.76 | 0.534 | 0.8 | 1.28 | 0.92 (inactive) | 0.0643 | 0.107 |
| [N-]=[N+]=NCc1ccccc1C[C@]1(C(=O)N2CCCCC2)COC(c2ccc(OCCCO)cc2)=N1 | 0.438 | 0.184 | -0.0151 | 1.01 | 0.207 | 1.13 | 0.996 | -4.13 (inactive) | 1.68 | 2.35 |
| CC[C@@H](O[Si](C#C[Si](C(C)C)(C(C)C)C(C)C)(C(C)C)C(C)C)c1cn(Cc2cccc(Cl)c2)nn1 | -0.385 | 0.6 | -0.0594 | 0.238 | 0.863 | -0.019 | 0.69 | -0.0554 (inactive) | 0.197 | -0.0003 |
| COc1ccc(-c2cc3c(c(CCc4ccccc4)n2)[Si](C(C)C)(C(C)C)O[C@H]3c2ccccc2)cn1 | -0.605 | -0.678 | -0.0754 | 0.0306 | 0.135 | 0.371 | -0.598 | 0.0071 (inactive) | 0.16 | -0.164 |
| COc1ccc(C(=O)Nc2cccc(CN3C(=O)[C@]4(O[C@H](CC(=O)N(CCO)Cc5ccccc5)[C@@H]([Si](C)(C)c5ccc(OC)cc5)[C@@H]4C)c4ccccc43)c2)cc1 | -0.211 | 0.333 | -0.0695 | 0.792 | 0.784 | 0.61 | 0.958 | -1.07 (inactive) | -0.16 | 0.2 |
| C[N+](C)(C)CCCC[C@@H]1NC(=O)[C@H]2C[C@@H](C(=O)NCCCCCN)[C@@H](c3ccc(O)cc3)N2C1=O | 0.0912 | 1.95 | -0.0593 | 0.873 | 0.717 | 1.79 | 1.21 | -0.0231 (inactive) | 1.2 | 0.0722 |
| COc1ccc([Si](C)(C)[C@H]2[C@H](CC(=O)N(CCO)Cc3ccccc3)O[C@@]3(C(=O)N(Cc4cccc(N5CCCCC5=O)c4)c4ccccc43)[C@@H]2C)cc1 | -0.4 | 1.12 | -0.0557 | 0.141 | 0.262 | 0.535 | 0.907 | -2.71 (inactive) | 0.0417 | -0.166 |
| COC(=O)[C@@]1(Cc2ccc(OC)cc2)[C@@H]2[C@@H](CC(=O)[C@H]2CC(=O)C(=O)N(C)C)CN1C(=O)c1ccccc1 | 2.09 | 0.496 | 0.81 | 1.2 | 1.78 | 1.69 | 1.06 | -0.224 (inactive) | 2.67 | 0.357 |
| CC(C)N1C(=O)[C@@]2(Cc3ccccc31)c1ccccc1C(=O)N(Cc1ccccc1C(F)(F)F)[C@H]2c1ccc(CO)cc1 | -0.303 | 0.0613 | -0.0775 | 0.108 | 0.339 | 0.39 | 1.46 | -0.641 (inactive) | 0.086 | -0.116 |
| CCOC(=O)C[C@H]1[C@H](OC(=O)c2ccc(-c3ccccc3)cc2)[C@@H](NC(=O)C2CCCCC2)c2cc(OCCCO)ccc2N1C(=O)Cc1ccc(OC)cc1 | -0.114 | 0.279 | -0.0369 | 0.0887 | 0.215 | 0.157 | -0.481 | -0.054 (inactive) | 0.241 | 0.0722 |
| COc1ccc(CCNC(=O)[C@@]2(C)c3ccccc3C(=O)N(Cc3ccc(OC(F)(F)F)cc3)[C@H]2c2ccc(CO)cc2)cc1 | -1.45 | 0.197 | -0.0211 | 0.0093 | 0.484 | 0.41 | 1.12 | -4.33 (inactive) | 0.122 | -0.679 |
| C=CCOC(=O)[C@H]1[C@@H]2C(=O)O[C@@H](c3ccccc3)[C@@H](c3ccccc3)N2[C@@H](c2ccc(OCCOC(=O)[C@H]3C[C@H]4C(=O)NCC(=O)N4[C@H]3c3ccc(O)cc3)cc2)[C@]12C(=O)Nc1ccccc12 | 0.924 | 0.933 | -0.0355 | 0.738 | 1.2 | 1.57 | 1.33 | 0.575 (inactive) | 0.389 | 0.49 |
| CC(C)N1C(=O)[C@@]2(Cc3ccccc31)c1ccccc1C(=O)N(Cc1ccccc1)[C@H]2c1ccc(CO)cc1 | -0.244 | -0.164 | -0.204 | -0.125 | -0.291 | 0.251 | 0.322 | -0.0076 (inactive) | -0.0754 | -0.391 |
| C=C[C@H](C)[C@@H](OC(=O)Nc1ccc(SC)cc1)c1ccc(OCCO)cc1 | 0.169 | 0.378 | -0.0408 | 0.0044 | -0.421 | 0.99 | 1.26 | 5.34 (inactive) | 0.0372 | -0.264 |
| OCCCc1cc[n+](Cc2cc3c(cc2Br)OCO3)cc1 | 0.622 | -0.226 | -0.116 | -0.782 | -0.914 | 1.23 | 0.583 | 0.584 (inactive) | -0.222 | -0.383 |
| O=C1O[C@@H](c2ccccc2)[C@@H](c2ccccc2)N2[C@@H](c3ccc(OCCO)cc3)[C@]3(C(=O)Nc4ccc(C#CC5=CCCCC5)cc43)[C@@H](C(=O)Nc3nc4ccccc4s3)[C@H]12 | -0.574 | 0.0484 | -0.357 | 0.3 | 0.91 | 0.744 | 0.651 | 4.67 (inactive) | -1.06 | -1.07 |
| Cc1ccc(N2C(=O)c3ccccc3[C@@H](C(=O)NCCN3CCOCC3)[C@@H]2c2ccc(CO)cc2)nc1 | 1.02 | -1.48 | -0.116 | -0.319 | -1.34 | 0.209 | -0.297 | 0.169 (inactive) | -0.58 | -0.249 |
| C=C(C(=O)CC[C@@H](OC(=O)c1ccccc1-c1ccccc1C(=O)O)c1cccc(OCCO)c1)C(C)C | -0.308 | 2.23 | -0.0577 | 1.22 | 0.234 | 0.535 | -0.141 | 0.345 (inactive) | -0.156 | 0.154 |
| CO[C@H]1O[C@H](CO)[C@@H](OC(=O)Nc2ccccc2)[C@@H]2OC(=O)[C@@H](Cc3ccccc3)C/C=C/C[C@H](Cc3ccccc3)C(=O)O[C@@H]12 | -0.263 | 1.24 | -0.0737 | 0.393 | -0.0327 | 0.379 | 0.324 | -0.461 (inactive) | 0.241 | 0.176 |
| C=CCNC(=O)[C@H]1[C@@H]2C(=O)O[C@@H](c3ccccc3)[C@@H](c3ccccc3)N2[C@@H](c2ccc(OCCO)cc2)[C@]12C(=O)N(C(=O)OCCOC)c1ccc(C#CCNC(N)=O)cc12 | 0.141 | 0.275 | -0.399 | 0.474 | 1.41 | 0.491 | 0.778 | -0.988 (inactive) | 0.942 | -0.246 |
| CCOC(=O)C[C@H]1[C@H](OC(=O)c2ccc(-c3ccccc3)cc2)[C@@H](NC(=O)c2ccc(-c3ccccc3)cc2)c2cc(OCCCO)ccc2N1C(=O)c1ccccc1 | -0.326 | 0.254 | -0.0317 | 0.573 | 0.528 | 0.534 | 0.905 | -0.281 (inactive) | 0.627 | -0.213 |
